Data reported in PubChem BioAssay AID651703 (Broad Institute, 2012).
The whole screen tested about 1,200 compounds, of which about 970 (81%) were called active. No rule for the calls is given here. The set was probably picked from earlier hits. Not all results are given here. Potency and affinity values are given separately. Non-standard residues stand in square brackets, D forms with d. Residues, ends and D or L forms follow the SMILES beside them. *: point of attachment. Ac5c = NC1(C(=O)O)CCCC1; Cbz = O=C(OCc1ccccc1)*

Biological target: Transforming acidic coiled-coil-containing protein 3 (Homo sapiens) (UniProt Q9Y6A5)
Test: inhibition of ARNT PAS-B/TACC3 complex formation – biochemical, AlphaScreen, cherry-picked samples, confirmation (AID 651703);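 also: TACC3 partner is the GST-tagged E629A mutant dimer; hits lower the signal meaning they disrupt ARNT binding to TACC3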
Conditions: AlphaScreen His-ARNT PAS-B / GST-TACC3 binding, luminescence; series mostly up to 68 µM; activity change, negative = inhibition: at the top concentration

SMILES | activity change, negative = inhibition
O=C(C[C@@H]1CC[C@H](NC(=O)Nc2cc(F)ccc2F)[C@@H](CO)O1)Nc1ccc(-c2ccccc2)cc1 | -2.09% (inactive)
COc1cc(C2C(C#N)=C(N)Oc3n[nH]c(C)c32)ccc1OC(=O)c1ccccc1 (configuration not stated) | -16.4% (inactive)
COC(=O)C1(NC(=O)CNC(=O)OCc2ccccc2)CCCC1 (Cbz-Gly-[Ac5c]-OMe) | -7.97% (inactive)
CCN(CC)CCCNc1nc2ccccc2c2[nH]c3ccc(OC)cc3c12 | -7.38% (inactive)
Cn1c(N)c(C(=O)c2cc(-c3ccccn3)nc3ccccc23)c(=O)[nH]c1=O | -17.4% (inactive)
Cc1c(NC(=O)c2cccnc2C(=O)O)cccc1C(=O)O | -3.04% (inactive)
N#Cc1ccc(CC(=O)c2ccccc2)[nH]c1=O | -8.48% (inactive)
C[C@@H]1CN([C@H](C)CO)S(=O)(=O)c2ccc(C#Cc3ccccn3)cc2O[C@@H]1CN(C)C(=O)C1CC1 | -9.78% (inactive)
C[C@H](CO)N1C[C@H](C)[C@H](CN(C)Cc2cccnc2)Oc2cc(C#CCN(C)C)ccc2S1(=O)=O | -10.9% (inactive)
O=C(N[C@H]1CC[C@@H](CCn2cc(-c3ccccc3)nn2)O[C@@H]1CO)c1cnccn1 | -5.38% (inactive)
O=C(C[C@@H]1CC[C@@H](NC(=O)c2ccccc2)[C@H](CO)O1)Nc1ccc(-c2ccccc2)cc1 | -7.97% (inactive)
O=C(C[C@H]1CC[C@@H](NC(=O)c2ccccc2)[C@H](CO)O1)Nc1ccc(-c2ccccc2)cc1 | -7.06% (inactive)
CN1CCC(n2[nH]c(-c3ccccc3)c(Cc3ccccc3)c2=O)CC1 | -10.5% (inactive)
COc1ccc(-c2cnc3c(c2)C(=O)N([C@H](C)CO)C[C@@H](C)[C@H](CN(C)Cc2cccnc2)O3)cc1 | -5.95% (inactive)
CC(C)NC(=O)Nc1ccc2c(c1)CC(=O)N([C@H](C)CO)C[C@H](C)[C@H](CN(C)S(=O)(=O)c1cccs1)O2 | -14.9% (inactive)
COc1ccc(CN(C)C[C@@H]2Oc3ccc(NC(=O)Cn4cnnn4)cc3C(=O)N([C@@H](C)CO)C[C@H]2C)cc1 | -9.62% (inactive)
C[C@@H]1CN([C@@H](C)CO)C(=O)c2cc(NC(=O)CCN3CCOCC3)ccc2O[C@@H]1CN(C)Cc1ccncc1 | -3.85% (inactive)
C[C@H](CO)N1C[C@H](C)[C@H](CN(C)C(=O)NC2CCCCC2)Oc2ccc(NS(=O)(=O)c3cccs3)cc2CC1=O | -6.44% (inactive)
CC(C)NC(=O)N(C)C[C@H]1Oc2ccc(N(C)C)cc2CC(=O)N([C@@H](C)CO)C[C@@H]1C | 0.668% (inactive)
C[C@H]1CN([C@@H](C)CO)C(=O)c2cc(C#Cc3ccccn3)cnc2O[C@@H]1CN(C)Cc1ccccc1 | -12.5% (inactive)
Cc1cc(C)n2nc(-c3cccc(Br)c3)cc2n1 | 0.525% (inactive)
N/C(=N\NS(=O)(=O)c1ccccc1Cl)c1ccccn1 | -23% (inactive)
S=c1[nH]nc(-c2cc3c(s2)-c2ccccc2CC3)o1 | -31.4% (inactive)
COc1cc2c(cc1OC)-c1cc(Nc3cccc(C)c3)nc(=O)n1CC2 | 5.52% (inactive)

SMILES | activity change, negative = inhibition
O=C(COC(=O)c1ccc([N+](=O)[O-])o1)NCc1ccccc1 | -21.1% (inactive)
NS(=O)(=O)c1ccc(CCNC(=O)COC(=O)c2ccc([N+](=O)[O-])o2)cc1 | -30.5% (inactive)
O=C(NCCc1ccccc1)c1ccc(=O)[nH]c1 | -5.64% (inactive)
NC(=O)CC(NC(=O)c1ccccc1)c1ccc(NCc2ccccn2)c([N+](=O)[O-])c1 (configuration not stated) | -13.6% (inactive)
COc1cc(/C=N/NC(=O)CSc2n[nH]c(=O)[nH]c2=O)cc(OC)c1O | -11% (inactive)
O=C(c1cc(-c2ccccc2)on1)N1CCC(N2CCOCC2)CC1 | -4.7% (inactive)
O=C(c1cc(-c2ccccc2)on1)N1CCC(CO)CC1 | -1.3% (inactive)
Cc1[nH]c(=O)[nH]c(=O)c1/C=N/NC(=O)[C@H](C)NC(=O)OC(C)(C)C | -1.1% (inactive)
COc1ccc(-c2nnc(SCC(=O)NC3CC3)o2)cc1 | -3.22% (inactive)
COC(=O)C[C@@H]1CC[C@@H](NS(=O)(=O)c2ccc(OC)cc2)[C@H](CO)O1 | -0.059% (inactive)
Cc1[nH]cnc1CN1CCc2c(c3ccccc3n2C)C1=O | -21.6% (inactive)
COc1ccc(C(=O)Nc2nc3ccccc3[nH]2)cc1S(=O)(=O)N1CCOCC1 | -27.7% (inactive)
O=C(NCCCN1CCOCC1)c1cc(-c2ccccc2)on1 | 6.12% (inactive)
O=C(NCCN1CCOCC1)c1cc(-c2ccccc2)on1 | -3.9% (inactive)
CCOc1cc2nc(-c3ccc(OC)c(OC)c3)nc(NCCCN3CCOCC3)c2cc1OC | -5.91% [at 35 µM] (inactive)
C#CCOCCOCCOCCNc1nc(N2CCN(C(=O)[C@H](CCCCN)n3cc([C@@H](N)CC(N)=O)nn3)CC2)nc(N2CCN(C(=O)[C@H](CCCCN)n3cc([C@@H](N)CC(N)=O)nn3)CC2)n1 | -22% (inactive)
C#CCOCCOCCOCCNc1nc(N2CCN(C(=O)C([C@@H](C)O)n3cc([C@@H](N)CCCCN)nn3)CC2)nc(N2CCN(C(=O)C([C@@H](C)O)n3cc([C@@H](N)CCCCN)nn3)CC2)n1 (some centres not stated) | -11% (inactive)
C#CCOCCOCCOCCNc1nc(N2CCN(C(=O)[C@H](CCC(=O)O)n3cc([C@@H](N)CCCCN)nn3)CC2)nc(N2CCN(C(=O)[C@H](CCCCN)n3cc([C@@H](N)CC(N)=O)nn3)CC2)n1 | -14.6% (inactive)
C#CCOCCOCCOCCNc1nc(N2CCN(C(=O)Cn3cc(CCCCN)nn3)CC2)nc(N2CCN(C(=O)[C@H](CCCCN)n3cc(CCCC)nn3)CC2)n1 | -8.06% (inactive)
CCOc1cc(C(=O)NC2CC(C)(C)NC(C)(C)C2)cc(OCC)c1OCC | -3.7% (inactive)
c1ccc(CN2CCN(CCCNc3ccc4nnc(-c5ccccc5)n4n3)CC2)cc1 | -28.4% (inactive)
Oc1cccc(CN2CCOCC2)c1O | -3.34% (inactive)
COc1ccc(C(=O)NNC(=O)Cc2coc3cc(OC)ccc23)cc1 | -12.1% (inactive)
CCN(/N=C/c1ccccc1)c1cc(=O)n(C)c(=O)[nH]1 | -29.9% (inactive)

SMILES | activity change, negative = inhibition
O=C(Nc1ccccc1)N1CCCCN2[C@H](C1)[C@H](c1ccc(C#CC3CC3)cc1)[C@@H]2CO | -25.8% (inactive)
CC(C)(C)c1cc(C(=O)NCCCn2ccnc2)cc(C(C)(C)C)c1 | -17.3% (inactive)
O=C(NCCCn1ccnc1)c1cc(-c2ccccc2)on1 | -3.75% (inactive)
COc1ccc(-c2cnc3c(c2)C(=O)N([C@H](C)CO)C[C@H](C)[C@H](CN(C)Cc2cccnc2)O3)cc1 | -2.08% (inactive)
O=C(O)C1C2C=CC(C2)C1C(=O)NCCCn1ccnc1 (configuration not stated) | -5.06% (inactive)
CN(c1ccc(C(=O)N2CCc3ccccc3C2)cc1)S(C)(=O)=O | -30.6% (inactive)
O=C(C1CC1)N1CCc2cc(Br)cc(S(=O)(=O)NCc3ccccn3)c21 | -4.26% (inactive)
CO[C@H]1CN(C)C(=O)c2cc(NS(=O)(=O)CC(F)(F)F)ccc2OC[C@H](C)N(Cc2cccnc2)C[C@@H]1C | -3.73% (inactive)
O=C(Nc1ccc(Br)cn1)c1cccc(C(=O)Nc2ccc(Br)cn2)c1 | -24.4% (inactive)
O=C(NC1Cc2ccccc2C1)c1cc(-c2ccccc2)on1 | -0.19% (inactive)
c1c[nH]c(CN2CCN(Cc3ncc[nH]3)CC2)n1 | -24% (inactive)
CC1(C)CC(=O)C=C(Nc2ccccc2N)C1 | 13.5% (inactive)
O=c1[nH]cnc2c1C(c1ccccc1[N+](=O)[O-])c1c(nc[nH]c1=O)O2 | -10.3% (inactive)
O=C(NCCCCO)c1cc(-c2ccccc2)on1 | -1.85% (inactive)
O=C1CN(C(=O)COC(=O)c2ccc([N+](=O)[O-])o2)c2ccccc2N1 | -18.7% (inactive)
O=C(O)c1c[nH]c2c([N+](=O)[O-])cccc2c1=O | -5.07% (inactive)
O=C(N/N=C/c1c(Cl)nc2ccccn2c1=O)c1cccnc1 | -20.1% (inactive)
C[C@H](CO)N1C[C@H](C)[C@@H](CN(C)C(=O)Nc2ccc(C(F)(F)F)cc2)Oc2ncc(C3=CCCC3)cc2C1=O | -28.6% (inactive)
O=C(Nc1cnc2ccccc2c1)c1cc(-c2ccccc2)on1 | -3.86% (inactive)
CCOC(=O)N1CCN(C(=O)CSc2ccc3nnc(-c4ccccn4)n3n2)CC1 | -23.3% (inactive)
O=C(Nc1cccc(F)c1)c1cccnc1NCCc1ccccc1 | -12.3% (inactive)
Cc1ccc(C2=CSC3=NS(=O)(=O)CCN23)cc1 | -17.9% (inactive)
O=C(Nc1ccc2nc(-c3ccccn3)[nH]c2c1)C1CCCCC1 | -26.6% (inactive)
O=C(NN=C1CCCC1)c1ccc(O)cc1O | -19% (inactive)
